Source: PubChem BioAssay
A number with no mark means an inactive call. Where a call stands in place of a potency, no number is given. For some assays here: Potency and affinity values are given separately. Calls of active or inactive are those of the source. Unless noted, no rule for the calls is given here.

Key:
[1] = antimalarial activity against Dd2 strain (AID 2302;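 active = growth inhibition above 50% at the single 2 µM test dose, taken to imply half-maximal potency below 2 µM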); conditions: P. falciparum Dd2 in RBCs, LDH growth readout, 72 h; at 2 µM; hits give high values
[2] = HepG2 cytotoxicity, primary screen, cytotoxicity control for P. falciparum antimalarial project, cell-based, ATP luminescence (AID 2303;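 active = inhibition above 50%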); conditions: HepG2 viability, 24-48 h, at 10 µM, hits give high values
[3] = target: L-lactate dehydrogenase (Plasmodium falciparum (isolate CDC / Honduras)) (UniProt Q27743); experiment: PfLDH activity inhibition – cell lysate, 3D7 strain, counter-screen for P. falciparum growth inhibition project (AID 2304); conditions: P. falciparum 3D7 crude extract, LDH APAD/NBT absorbance; at 2 µM; hits give high values
[4] = inhibition of 3D7 malaria parasite growth – strain 3D7 (AID 2306); conditions: P. falciparum 3D7 erythrocytic growth, LDH absorbance, 72 h; at 2 µM; hits give high values
[5] = target: Calcium-dependent protein kinase 1 (Plasmodium falciparum (isolate 3D7)) (UniProt P62344); experiment: PfCDPK1 kinase inhibitors, biochemical, TCAMS library (AID 1159585; cut-off not given, nearly all actives have IC50 up to about 0.98 µM;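 also: inhibitors leave more ATP so luminescence rises with inhibition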); conditions: recombinant PfCDPK1, Kinase-Glo ATP depletion luminescence
[6] = target: Plasmodium falciparum protein kinase 6 (PK6, PF3D7_1337100) (UniProt Q8IDW1); experiment: PfPK6 kinase inhibitors, biochemical, TCAMS library (AID 1159586); conditions: recombinant PfPK6, Kinase-Glo ATP depletion luminescence
[7] = target: Protein kinase 7 (PK7), Plasmodium falciparum 3D7 (PF3D7_0213400) (UniProt Q7YTF7); experiment: inhibition of Plasmodium PK7 catalytic activity – biochemical, TCAMS antimalarial set, Kinase-Glo luminescence (AID 1159587); conditions: recombinant PfPK7, Kinase-Glo ATP depletion luminescence
[8] = target: Calcium-dependent protein kinase 4 (Plasmodium falciparum (isolate 3D7)) (UniProt Q8IBS5); experiment: PfCDPK4 kinase inhibitors, biochemical, TCAMS library (AID 1159588; cut-off not given, nearly all actives have IC50 up to about 0.91 µM); conditions: recombinant PfCDPK4, Kinase-Glo ATP depletion luminescence
Sequence of Calcium-dependent protein kinase 4 (Plasmodium falciparum (isolate 3D7)) (Q8IBS5 whole entry, looked up): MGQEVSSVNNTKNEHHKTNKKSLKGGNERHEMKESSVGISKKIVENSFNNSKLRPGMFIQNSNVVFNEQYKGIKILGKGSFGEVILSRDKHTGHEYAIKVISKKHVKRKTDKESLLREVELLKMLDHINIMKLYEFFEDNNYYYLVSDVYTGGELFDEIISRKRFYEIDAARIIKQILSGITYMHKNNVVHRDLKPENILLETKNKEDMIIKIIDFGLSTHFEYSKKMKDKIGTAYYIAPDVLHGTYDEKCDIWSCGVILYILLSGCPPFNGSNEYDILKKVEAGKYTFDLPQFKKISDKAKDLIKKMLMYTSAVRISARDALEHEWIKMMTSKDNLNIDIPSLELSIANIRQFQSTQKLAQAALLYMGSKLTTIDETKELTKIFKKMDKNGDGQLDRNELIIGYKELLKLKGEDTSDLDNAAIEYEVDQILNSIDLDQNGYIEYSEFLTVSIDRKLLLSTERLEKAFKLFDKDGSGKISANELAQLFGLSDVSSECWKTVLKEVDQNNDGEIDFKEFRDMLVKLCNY

Sequence of L-lactate dehydrogenase (Plasmodium falciparum (isolate CDC / Honduras)) (Q27743 whole entry, looked up): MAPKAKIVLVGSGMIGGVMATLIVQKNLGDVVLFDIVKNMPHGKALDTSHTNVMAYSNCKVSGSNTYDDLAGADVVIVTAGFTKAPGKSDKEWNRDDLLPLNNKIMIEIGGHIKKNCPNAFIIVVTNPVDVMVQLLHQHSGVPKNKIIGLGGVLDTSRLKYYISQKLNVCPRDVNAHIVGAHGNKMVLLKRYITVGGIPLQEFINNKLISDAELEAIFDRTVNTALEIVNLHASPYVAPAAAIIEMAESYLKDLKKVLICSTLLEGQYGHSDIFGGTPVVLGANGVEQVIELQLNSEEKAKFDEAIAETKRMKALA
Sequence of Plasmodium falciparum protein kinase 6 (PK6, PF3D7_1337100) (Q8IDW1 1-305): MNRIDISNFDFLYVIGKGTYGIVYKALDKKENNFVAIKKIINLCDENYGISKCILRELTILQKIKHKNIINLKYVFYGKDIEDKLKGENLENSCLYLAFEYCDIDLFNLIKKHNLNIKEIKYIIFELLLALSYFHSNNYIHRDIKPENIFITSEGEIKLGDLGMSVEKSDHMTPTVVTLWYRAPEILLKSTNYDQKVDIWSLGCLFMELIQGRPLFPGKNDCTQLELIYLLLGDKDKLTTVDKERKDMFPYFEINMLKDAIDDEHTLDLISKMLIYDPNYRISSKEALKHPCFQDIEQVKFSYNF
Sequence of Calcium-dependent protein kinase 1 (Plasmodium falciparum (isolate 3D7)) (P62344 whole entry, looked up): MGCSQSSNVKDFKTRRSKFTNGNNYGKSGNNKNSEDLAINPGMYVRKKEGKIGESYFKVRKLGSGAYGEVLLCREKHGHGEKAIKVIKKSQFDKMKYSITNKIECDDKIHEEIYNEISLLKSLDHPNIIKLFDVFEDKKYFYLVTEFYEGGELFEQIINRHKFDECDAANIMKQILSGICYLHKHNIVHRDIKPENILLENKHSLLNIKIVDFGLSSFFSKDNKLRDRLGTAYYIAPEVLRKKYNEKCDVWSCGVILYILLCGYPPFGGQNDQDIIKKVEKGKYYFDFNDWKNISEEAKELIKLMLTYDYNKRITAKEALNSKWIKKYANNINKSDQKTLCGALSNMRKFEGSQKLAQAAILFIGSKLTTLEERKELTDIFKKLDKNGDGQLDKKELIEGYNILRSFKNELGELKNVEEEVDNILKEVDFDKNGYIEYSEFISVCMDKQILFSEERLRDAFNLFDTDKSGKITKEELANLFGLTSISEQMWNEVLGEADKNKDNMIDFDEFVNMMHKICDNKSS
Sequence of Protein kinase 7 (PK7), Plasmodium falciparum 3D7 (PF3D7_0213400) (Q7YTF7 1-343): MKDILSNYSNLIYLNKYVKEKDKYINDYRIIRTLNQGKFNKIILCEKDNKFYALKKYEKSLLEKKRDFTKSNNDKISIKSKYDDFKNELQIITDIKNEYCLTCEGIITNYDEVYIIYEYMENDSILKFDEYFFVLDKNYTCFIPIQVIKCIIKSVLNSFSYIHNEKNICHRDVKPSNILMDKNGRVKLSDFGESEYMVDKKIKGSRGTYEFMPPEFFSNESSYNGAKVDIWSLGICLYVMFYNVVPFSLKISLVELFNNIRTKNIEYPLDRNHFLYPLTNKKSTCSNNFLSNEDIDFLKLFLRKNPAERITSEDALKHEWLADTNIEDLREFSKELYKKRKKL

SMILES | growth inhibition [1] | inhibition [2] | inhibition [3] [%] | growth inhibition [4] | outcome [5] | outcome [6] | outcome [7] | outcome [8]
Cc1ccc(OCCCON2C(N)=NC(N)=NC2(C)C)cc1C | 94% (active) | 57% (active) | 0 | 96% (active) | inactive | inactive | inactive | inactive
CCCC(C)c1cnc2nc(N)nc(N)c2c1C (stereo not given) | 1% | 67% (active) | 3 | 95% (active) | inactive | inactive | inactive | inactive
Cc1cccc(-c2ccc3c(c2)CC(NCc2cccc(-n4ccnc4)c2)C3)c1 (stereo not given) | 49% | 11% | 0 | 101% (active) | inactive | inactive | inactive | inactive
CCc1ccccc1N1CCN(CCCC(=O)c2ccc(NC(=O)c3ccc(Cl)cc3)cc2)CC1 | 4% | 17% | 7 | 90% (active) | inactive | inactive | inactive | inactive
c1cc(CNCCc2ccncc2)cc(-c2ccc(-c3nc4ccccc4[nH]3)s2)c1 | 97% (active) | 1% | -3 | 101% (active) | inactive | inactive | inactive | inactive
Cn1nccc1C(=O)NCCNCc1cccc(-c2ccc(-c3nc4ccc(C(F)(F)F)cc4[nH]3)cc2)c1 | 98% (active) | 51% (active) | -1 | 102% (active) | inactive | inactive | inactive | inactive
Cc1c(CCc2cccc(F)c2F)[nH]c2ccccc2c1=O | 90% (active) | 41% | 2 | 91% (active) | inactive | inactive | inactive | inactive
CN1CCN(CC(=O)Nc2ccc(-c3cccc(-c4nc5ccc(C(F)(F)F)cc5[nH]4)c3)cc2)CC1 | 93% (active) | 45% | -5 | 101% (active) | inactive | inactive | inactive | inactive
CC(=O)Nc1csc(-c2cnc(/C=C(\C)C[C@@H]3OC[C@H](C[C@@H]4O[C@H]4[C@@H](C)[C@H](C)O)[C@@H](O)[C@H]3O)o2)c1 | 8% | 1% | 0 | 94% (active) | inactive | inactive | inactive | inactive
Fc1ccc2nc(-c3ccc(-c4ccc(CN5CCN(CCN6CCOCC6)CC5)cc4)cc3)[nH]c2c1 | 100% (active) | 38% | -5 | 101% (active) | inactive | inactive | inactive | inactive
CN1CCN(CCCSc2ccc3c(c2)ncn3-c2cc(OCc3ccccc3C(F)(F)F)c(C(N)=O)s2)CC1 | 86% (active) | 28% | 8 | 101% (active) | inactive | inactive | inactive | inactive
CCOc1ccc2c(c1)C(C)(c1ccc3c(c1)C(C)CC(C)(C)N3)CC(C)(C)N2 (stereo not given) | 3% | 5% | -5 | 94% (active) | inactive | inactive | inactive | inactive
O=C(NCc1cccc(C(F)(F)F)c1)[C@@H]1CCCN1C(=O)c1ccc(O)c(-c2ccc(Cl)c(Cl)c2)c1 | 97% (active) | -3% | 2 | 99% (active) | inactive | inactive | inactive | inactive
COc1ccc(C2CC(=O)C3=C(C2)NC(C)=C(C(=O)OC2CCCC2)C3c2ccc(O)cc2)cc1OC (stereo not given) | 92% (active) | -9% | -7 | 97% (active) | inactive | inactive | inactive | inactive
Fc1cc(CN2CCCC2)ccc1OCCCN1CCN(c2cccc(Cl)c2Cl)CC1 | 15% | 67% (active) | -1 | 82% (active) | inactive | inactive | inactive | inactive
CN1CCN(c2ccnc3ccc(NC(=O)Nc4ccc(Br)cc4)cc23)CC1 | 99% (active) | 12% | -5 | 101% (active) | inactive | inactive | inactive | inactive
O=C(CC(c1ccccc1)c1ccccc1O)N1CCOCC1 (stereo not given) | 5% | 30% | 0 | 84% (active) | inactive | inactive | inactive | inactive
COc1cc(C(=O)NC2CC(C)(C)N(C)C(C)(C)C2)ccc1-c1cc2cc(Cl)c(Cl)cc2[nH]1 | 36% | 65% (active) | 1 | 89% (active) | inactive | inactive | inactive | inactive
Cc1cc(N)c2cc(NC(=O)c3cccc(C(=O)Nc4ccc5nc(C)cc(N)c5c4)c3)ccc2n1 | 92% (active) | 9% | 4 | 94% (active) | inactive | inactive | inactive | inactive
COc1cc2nc(N3CCC(CNC(=O)c4cccc5cc[nH]c45)CC3)nc(N)c2cc1OC | 24% | 33% | -3 | 98% (active) | inactive | inactive | inactive | inactive

SMILES | growth inhibition [1] | inhibition [2] | inhibition [3] [%] | growth inhibition [4] | outcome [5] | outcome [6] | outcome [7] | outcome [8]
CCc1cc(=O)[nH]c(-n2nc(C)cc2NC(=O)CC(c2ccccc2)c2ccccc2)n1 | 75% (active) | 37% | 4 | 92% (active) | inactive | inactive | inactive | inactive
C[C@H](Cc1ccc(C(=O)OCCOC(=O)c2ccc(C[C@@H](C)NC[C@H](O)c3cccc(C(F)(F)F)c3)cc2)cc1)NC[C@H](O)c1cccc(C(F)(F)F)c1 | 86% (active) | 10% | -4 | 98% (active) | inactive | inactive | inactive | inactive
CC(C)Cc1c(O)nc(SCCN2CCOCC2)[nH]c1=O | -5% | 19% | 1 | 88% (active) | inactive | inactive | inactive | inactive
Cn1c(Nc2cc(C(C)(C)C)on2)nc2cc(Nc3ccnc(Nc4ccc(CS(C)(=O)=O)cc4)n3)ccc21 | 68% (active) | 37% | -1 | 101% (active) | inactive | inactive | inactive | inactive
Cc1nc2nc(N)nc(N)c2c(C)c1Cc1cccs1 | 2% | 66% (active) | -1 | 95% (active) | inactive | inactive | inactive | inactive
COc1ccc(OC)c2c1CCN(C)C2Cc1cccc2ccccc12 (stereo not given) | 79% (active) | 13% | 7 | 91% (active) | inactive | inactive | inactive | inactive
CS(=O)(=O)c1ccc(-c2cncc(Nc3cccc([N+](=O)[O-])c3)c2)cc1 | 70% (active) | 6% | -1 | 97% (active) | inactive | inactive | inactive | inactive
Cc1cc(N[C@@H](Cc2ccccc2)C(=O)NCCOc2ccccc2)nc(NCCOc2ccccc2)n1 | 24% | -1% | -4 | 98% (active) | inactive | inactive | inactive | inactive
CN(C)c1ccc(CN2CCC(CNC(=O)c3cc(-c4cccc(F)c4)cs3)C2)cc1 (stereo not given) | 13% | 48% | 0 | 96% (active) | inactive | inactive | inactive | inactive
Cc1cccc2[nH]c(-c3ccc(-c4cccc(CNCCN5CCNCC5)c4)cc3)nc12 | 2% | 9% | 1 | 85% (active) | inactive | inactive | inactive | inactive
Oc1ccc(Nc2ccnc3cc(Cl)ccc23)cc1 | 97% (active) | 0% | 0 | 100% (active) | inactive | inactive | inactive | inactive
Cc1nnsc1C(=O)Nc1ccc(-c2cccc(-c3nc4ccc(C(F)(F)F)cc4[nH]3)c2)cc1 | 36% | 69% (active) | 2 | 97% (active) | inactive | inactive | inactive | inactive
CN1CCN(CCCN(Cc2ccc(-c3cccc(CNCc4ccc5c(c4)OCO5)c3)cc2)C(=O)NC2CCCCC2)CC1 | 92% (active) | 31% | 4 | 95% (active) | inactive | inactive | inactive | inactive
c1ccc2oc(-c3cc4ccncc4cc3OC3CCNCC3)cc2c1 | 96% (active) | 11% | -3 | 100% (active) | inactive | inactive | inactive | inactive
O=[N+]([O-])c1cccc(CNCC2CCN(Cc3ccc(Cl)c(Cl)c3)CC2)c1 | 41% | 9% | 4 | 101% (active) | inactive | inactive | inactive | inactive
CCC[C@@H]([C@@H](CC1CCCCC1)C(=O)N[C@@H](CCCCNS(C)(=O)=O)C(=O)Nc1nccs1)N(O)C=O | 74% (active) | -13% | -1 | 101% (active) | inactive | inactive | inactive | inactive
CN1CCN(Cc2cc(NC(=O)c3ccc(-c4ccc(Cl)cc4Cl)cc3)ccc2-c2ccccc2)CC1 | 21% | 52% (active) | 3 | 95% (active) | inactive | inactive | inactive | inactive
COc1cc(OC)cc(-c2nnc(Sc3ccc(C#N)c([N+](=O)[O-])c3)n2C)c1 | 77% (active) | 1% | 3 | 95% (active) | inactive | inactive | inactive | inactive
CCOc1cc(C(=O)Nc2ccc(-c3nc4ccccc4[nH]3)cc2)cc(OCC)c1OCC | 94% (active) | 42% | -2 | 100% (active) | inactive | inactive | inactive | inactive
CN1CCCc2cc(NC(=O)C=Cc3ccc(-c4ccc(F)cc4F)o3)ccc2C1 | 27% | 5% | 4 | 90% (active) | inactive | inactive | inactive | inactive
